Bioassay records: PubChem, National Center for Advancing Translational Sciences (NCATS)
AmpC inh no detg: inhibitors of E. coli AmpC beta-lactamase without detergent. Potency, µM (top dose mostly 57.1 µM), for the others: top-dose activity change, negative = inhibition, most hits filed as inhibitors. AID 485341. AmpC nitrocefin hydrolysis, absorbance 480 nm, 0.0001% Triton. 0.52% of 330,000 active. P00811;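 also: plate controls were no compound for no effect and no enzyme for full effect; nearly all actives have a fitted effect of over 20% in size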
Target sequence (P00811 whole entry, looked up): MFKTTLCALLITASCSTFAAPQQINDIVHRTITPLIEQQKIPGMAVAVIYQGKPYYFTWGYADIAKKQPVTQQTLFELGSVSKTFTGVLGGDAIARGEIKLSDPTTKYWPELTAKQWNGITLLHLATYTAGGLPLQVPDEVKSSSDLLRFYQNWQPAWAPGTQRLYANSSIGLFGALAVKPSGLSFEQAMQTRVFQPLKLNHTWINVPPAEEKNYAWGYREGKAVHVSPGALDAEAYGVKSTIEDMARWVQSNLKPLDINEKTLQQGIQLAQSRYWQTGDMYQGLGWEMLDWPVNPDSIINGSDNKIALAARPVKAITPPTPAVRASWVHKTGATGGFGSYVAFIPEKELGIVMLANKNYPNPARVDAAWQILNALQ
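20 mM phosphate pH 7.0 + 0.01% (detergent screen) or 0.0001% Triton X-100; 5.3 nM AmpC reagent; cpd preinc 15 min RT; nitrocefin (800 uM stock) to start; A480 q20 s × 4 min; Activity was normalised to no-enzyme and no-compound control wells.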
AmpC inh detg: inhibitors of E. coli AmpC beta-lactamase with detergent; P00811; AmpC hydrolysis of nitrocefin, absorbance 480 nm, 0.01% Triton; Potency, µM (doses to about 114 µM), inactives show top-dose activity change, negative = inhibition, hits mostly inhibitors; 0.041% of 370,000 active; AID 485294;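 also: 0% = no-compound wells and -100% = no-enzyme wells; nearly all actives have a fitted effect of over 25% in size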
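20 mM phosphate pH 7.0 + 0.01% (detergent screen) or 0.0001% Triton X-100; 5.3 nM AmpC reagent; cpd preinc 15 min RT; nitrocefin (800 uM stock) to start; A480 q20 s × 4 min; Activity was normalised to no-enzyme and no-compound control wells.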
SARS PLpro yeast: inhibitors of SARS-CoV papain-like protease in yeast; S. cerevisiae expressing SARS-CoV PLpro, growth rescue; Potency, µM (highest dose often 32.9 µM), inactives show at the highest dose activity, positive = growth rescue, hits mostly activators; 0.19% of 330,000 active; AID 485353; calls by dose curve; also: 0% is about no effect; nearly all actives have a fitted effect of over 55% in size
NS1 inh: influenza NS1 inhibition. 0.4% of 270,000 active. Potency, µM (series often up to 46.1 µM), for the others: at the highest dose activity, positive = more growth. AID 2326; calls by dose curve; also: actives are rising curves; nearly all actives have a fitted effect of over 50% in size
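S. cerevisiae expressing influenza A NS1, grown in glucose, washed, then diluted 1:100 into pH 6.0 -URA galactose medium with 23 nl compound. Growth recovery read as OD600; NS1-free strain serves as control.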
AMA1-RON2 inh: inhibitors of Plasmodium falciparum AMA1-RON2 interaction; AID 720542; 0.2% of 360,000 active; AlphaScreen AMA1-biotinylated RON2 peptide binding; Potency, µM (top dose mostly 58.2 µM), for the others: top-dose activity change, negative = inhibition, hits mostly inhibitors;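 also: 0% = vehicle wells and -100% = peptide control; nearly all actives have a fitted effect of over 45% in size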
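AMA1 (3D7) with his tag at 25 nM final met compounds first, then biotinylated RON2 peptide at 25 nM; detection used donor plus acceptor beads, 10 µg/mL apiece, read by AlphaScreen after 30 min at room temperature.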
Active calls of the source: *; ? = inconclusive; . = no result shown. Hits are enriched below; roughly 0.99% of the tested compounds scored in any of these assays. Unless noted, calls follow the shape of the dose curve; as a rule, active = well fitted curve in the direction sought with a large enough effect; inconclusive = small, poorly fitted or top-dose-only effect, or another doubt; inactive = no such curve, though single readings can be large; an effect the other way counts as inactive or inconclusive. Potency is read from the fitted curve at half-maximal effect.

SMILES	AmpC inh no detg	AmpC inh detg	SARS PLpro yeast	NS1 inh	AMA1-RON2 inh
N#CC1=C(N)SC(N)=C(C#N)C1c1cccc(Oc2ccccc2)c1	25µM*	-4%	-26%	-10%	73%
CCN(CC)c1ccc(/C=N/OCC(=O)N2CCCc3ccccc32)cc1	25%	-11%	-19%	-15%	28µM*
O=C(CCN=C1NS(=O)(=O)c2ccccc21)OCC(=O)c1ccccc1Cl	40µM*	4%	-1%	.	0%
CCN(Cc1ccccc1)Cc1c(O)ccc2c(=O)c(-c3ccccc3Cl)c(C(F)(F)F)oc12	.	0%	.	.	.
Cc1ccc(-c2csc(NC(=S)NC(=O)c3ccco3)n2)cc1	-15%	-5%	6%	5%	1%
Cc1ccc(S(=O)(=O)c2nc(-c3cccc(C)c3)oc2N2CCCCC2)cc1	.	-2%	.	.	.
CCOc1ccc(C(=O)c2cn(CC(=O)Nc3ccc(F)c(F)c3)c3cc4c(cc3c2=O)OCCO4)cc1	.	-5%	.	.	.
COc1ccccc1CNS(=O)(=O)c1c(C)nc2sc(C)cn2c1=O	.	17%	.	.	.
C[n+]1c2ccccc2nc2ccc(NCCO)cc21	-7%	3%	0%	-1%	20µM*
O=C(COC(=O)C12CC3CC(CC(C3)C1)C2)Nc1nc2c(F)c(F)c(F)cc2s1	10µM*	-1%	-14%	9%	2%
CCOc1ccc(NS(=O)(=O)c2ccc(C(=O)N(C)C)s2)cc1	.	19%	.	.	.
C=CCN(C)CC/C=C1\c2ccccc2CSc2ccccc21	30%	-10%	-20%	-9%	14µM*
COc1ccc(C(c2nnnn2C2CCCCC2)N2CCN(c3ccc(OC)cc3)CC2)cc1 (stereo not given)	49%	-3%	-8%	-8%	?
Cc1ccc2nc(/C(C#N)=C/c3ccc(O)c(O)c3)[nH]c2c1	20µM*	15%	11%	?	48%
COc1cc(OC)c(C2CC(=O)N3CN(c4ccccc4C)CSC3=C2C#N)cc1OC (stereo not given)	1%	-7%	4%	4µM*	.
CC1CN(CCOc2ccc(F)cc2)CC(C)O1 (stereo not given)	-14%	-20%	-1%	-17%	20µM*
Cc1cccc(NC(=O)/C(C#N)=C/c2cn(CC(=O)NCc3ccco3)c3ccccc23)c1	14µM*	-8%	2%	4%	0%
CCc1ccc(NC(=O)CSc2nnc(Cc3cccn3C)n2-c2ccc(F)cc2)cc1	13µM*	-17%	-5%	-72%	-2%
CCNC(=O)c1ccc(C)c(-n2c(C)nc3cccnc32)c1	.	13%	.	.	.
CCOC(=O)CCCCC(=O)c1[nH]c(=O)[nH]c1CSCCO	-19%	-7%	14%	10%	7.5µM*
CCOc1ccc(S(=O)(=O)Nc2cc(Sc3ncn[nH]3)c3oc(=O)sc3c2)cc1	5.6µM*	-7%	2%	10%	.
O=C(CN1C(=O)CC(c2ccccc2)Sc2ccccc21)Nc1cccc(Cl)c1 (stereo not given)	.	-6%	.	.	.
Cc1cc(=O)[nH]c(SCC(=O)Nc2ccc(C(=O)O)cc2)n1	-3%	-2%	10%	-2%	0%
CC1CC(C)CN(C(=O)C(Cc2ccccc2)n2cccc2)C1 (stereo not given)	6%	6%	-5%	2%	-9%
CCOC(=O)C1CCN(c2c(NCc3ccc(C(=O)O)cc3)c(=O)c2=O)CC1	.	.	.	-4%	.
SMILES	AmpC inh no detg	AmpC inh detg	SARS PLpro yeast	NS1 inh	AMA1-RON2 inh
COc1cccc(C(=O)COC(=O)C2CC3CCCC(C2)C3=O)c1 (stereo not given)	-12%	?	-2%	.	0%
C=CCN1C(=O)S/C(=C/c2ccc(Sc3nc4ccccc4[nH]3)o2)C1=O	-32%	-9%	-1%	22%	-3%
O=[N+]([O-])c1cccc(NC(=S)N2CCN(S(=O)(=O)c3ccccc3)CC2)c1	22µM*	5%	6%	-3%	7%
COc1ccc(NC(=O)C(=O)NNC(=O)C(C)Oc2ccc(Cl)cc2Cl)cc1 (stereo not given)	32µM*	-9%	-3%	.	95%
COc1ccccc1NC(=O)Cn1cnc2c(oc3nc4c(cc32)CCCC4)c1=O	-2%	-7%	-2%	5%	-11%
CC(=O)O/C(=C1/C[C@H]2[C@@H]3CC=C4C[C@@H](OC(C)=O)CC[C@]4(C)[C@@H]3CC[C@]2(C)C1=O)C(F)(F)F	.	.	.	-20%	.
COc1ccc(CNC(=O)COC(=O)c2cc(-c3ccco3)nc3ccccc23)cc1	10µM*	-5%	9%	5%	.
C=C(C)c1ccccc1 (tested in a mixture with another compound)	.	.	.	-3%	.
CCOc1ccccc1C(=O)Nc1nc2c(s1)CC(C)CC2 (stereo not given)	.	15%	.	.	.
CCc1c(O)nc(SCC(=O)Nc2ccccc2)n(-c2ccccc2)c1=O	-24%	?	-1%	?	3%
CCOC(=O)/C(C#N)=N/Nc1c(C)n(C)n(-c2ccccc2)c1=O	3%	-2%	0%	.	127%
Cc1ccc(S(=O)(=O)NNC(=O)C(=O)NNc2ccccn2)cc1	-8%	-4%	-1%	-12%	32µM*
Cc1cc(O)c(C=O)c2c1C(=O)Oc1c(CO)c(O)c3c(c1O2)C(O)OC3=O (stereo not given)	-41%	50µM*	8%	13%	1.1µM*
Cc1onc(-c2ccccc2Cl)c1C(=O)N[C@@H]1C(=O)N2[C@@H]1SC(C)(C)[C@@H]2C(=O)O	0.79µM*	0.35µM*	4%	.	14%
COc1ccc(OC)c(-c2noc(N3CCN(c4ccc(C(C)=O)cc4)CC3)n2)c1	.	-2%	.	.	.
Cc1ccccc1NN1C(=O)C=CC1=O	0.14µM*	1%	4%	1%	6%
CN1CCN(C(c2ccc(Cl)cc2Cl)c2sc3nc(-c4ccco4)nn3c2O)CC1 (stereo not given)	.	1%	.	.	.
CN(C)c1ccc(-c2csc(C(C)(O)c3ccc(F)c(F)c3)n2)cc1 (stereo not given)	.	.	.	.	20µM*
COc1ccc(C)cc1NCc1cc(=O)oc2cc(-c3ccccc3)c(O)cc12	3.5µM*	-5%	0%	19%	10%
CCC(C(=O)N1CCN(c2ccccc2)CC1)n1c(C)c2cnn(-c3ccccc3)c(=O)c2c1C (stereo not given)	.	18%	.	.	.
CN(C)S(=O)(=O)c1cccc(NC(=S)NNC(=O)c2cc3ccccc3cc2O)c1	25µM*	-1%	4.5µM*	.	73%
CN(C)c1ccc2c(c1)C(=NO)c1ccccc1-2	.	.	.	.	25µM*
